This passage reports activation results from PubChem BioAssay AID652067 (The Scripps Research Institute Molecular Screening Center, 2013).

Hit rate of the full screen: of about 370,000 compounds, about 5,400 (1.5%) were called active.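 The calls were made as follows: active = activation above the mean of all tested compounds plus 3 SD (cut at about 5.5% in these data); inactive = the rest.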 For the sample, actives were picked, then their nearest neighbours and some compounds at random.

This experiment relates to DAF-12 nuclear receptor (Haemonchus contortus). The experiment can be described thus: hcDAF-12 driven luciferase reporter activation – cell-based, luminescence, HEK293, lit1-tk-luc reporter, primary screen (AID 652067).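 Also: 100% = response to 3 µM Δ7-dafachronic acid high control.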 To be noted: HEK293 hcDAF-12 lit1-tk-luc reporter, at 6.8 µM, stronger effect = higher value, 0% DMSO, 100% Δ7-dafachronic acid. Background: Reporter assays use an easily measured gene product as a stand-in for the process of interest.
Regarding `Cn1c(=O)cc(SCC(=O)N2CCN(C(=O)c3ccco3)CC2)c2ccccc21`, the activation is -0.81% (inactive).
With `O=C(CSc1nnc(-c2ccccc2)n1Cc1ccco1)Nc1ccccc1-c1ccccc1`, the activation was -2.62% (inactive).
As for `O=C(CNS(=O)(=O)c1ccccc1F)N1CCN(c2ccccn2)CC1`, the activation is -0.84% (inactive).
As for `CCOc1cccc(/C=C/c2ccc3ccccc3n2)c1OC(C)=O`, the figure is 6.5% (active).
As to `COc1ccccc1S(=O)(=O)c1c(C)cc(C)[nH]c1=O`, the activation is 0.35% (inactive).
As for `C[C@H](C(=O)N(C)c1ccccc1)[C@@H](O)c1ccc(Cl)cc1`, the activation was -1.63% (inactive).
Then `O=C(CNC(=O)c1ccccc1)OC(C(=O)Nc1cc([N+](=O)[O-])ccc1F)c1ccccc1` (stereo unspecified), with -1.31% (inactive); and `O=C(COC(=O)c1ccccn1)NNC(=O)c1ccc([N+](=O)[O-])cc1`, with 1.23% (inactive).
For `COC(=O)C(C(=O)OC)c1ccccc1NS(=O)(=O)c1cccc2ccccc12`, the activation is -1.63% (inactive).
As for `COc1ccc(Cn2cc(COC(=O)N(C)Cc3ccccc3)nn2)cc1`, the figure is -0.59% (inactive).
As for `COc1ccc(-c2cn3ccsc3n2)cc1`, the figure is 6.33% (active); as for `O=C(c1cc(C2CCCCN2S(=O)(=O)c2ccccc2)on1)N1CCOCC1` (stereo unspecified), -0.3% (inactive); as for `O=C(NCc1ccccc1)[C@@H]1CCCN1C(=O)[C@@H](NS(=O)(=O)c1ccc(F)cc1F)C1CCCCC1`, -1.11% (inactive).
For the compound `S=c1[nH]c2ccccc2c2ccccc12`, the activation is 0.24% (inactive).
Then `C=C(C)C#CC(Cc1ccccc1)NCC1CC1` (stereo unspecified), with -1.73% (inactive); and `COc1cccc(-c2nc(CS(=O)(=O)CC(=O)NCCc3ccc(OC)c(OC)c3)c(C)o2)c1`, with -1.4% (inactive).
As for `Cc1ccsc1C(=O)N/N=C/c1ccc([N+](=O)[O-])cc1`, the figure is 6.15% (active); as for `C=CCN1C(=O)[C@H](CC(=O)N2CCN(C(=O)OCC)CC2)[C@@]2(C(=O)OCC)CCCC=C12`, -0.81% (inactive); as for `C=CCn1c(CCNC(=O)c2cccs2)n[nH]c1=S`, 1.16% (inactive).
In the case of `C[n+]1ccccc1C1CCCC/C1=N\Nc1ccc([N+](=O)[O-])cc1[N+](=O)[O-]` (stereo unspecified), the activation is 6% (active).
As to `CC(=O)Nc1ccc(NC(=O)COc2ccccc2C(=O)Nc2cccc(Cl)c2Cl)cc1`, the activation is 5.68% (active).
As to `CN(CC(=O)Nc1cccc(F)c1)C(=O)C1CC(=O)N(CCc2ccccc2)C1` (stereo unspecified), the activation is 6.61% (active).
As for `CCCc1nc2c3ccccc3ccn2c1Cc1ccccc1C(F)(F)F`, the figure is 5.09% (inactive); as for `COC(=O)C(NC(C)=O)(Nc1nc2c(s1)CCCC2)C(F)(F)F` (stereo unspecified), 1.23% (inactive); as for `COC(=O)[C@]12C[C@H](CC(=O)N3CCN(C(=O)C4CC4)CC3)C(=O)N(CCC3=CCCCC3)C1=C[C@H](C(C)C)O[C@@H]2C1CC1`, -1.23% (inactive).
As to `Clc1ccccc1-c1cc(COc2ccc3ccccc3c2)no1`, the activation was -2.26% (inactive).
As for `COc1cc(/C=C/C(=O)OCC(=O)NCCCc2ccccc2)ccc1O`, the activation was -0.23% (inactive).
As for `C/C(=N\c1nc2ccccc2n1C)c1cc(Cl)ccc1O`, the figure is 4.18% (inactive).
Then `CCOc1ccc2nc(Cl)c(C3CC(c4ccccc4)=NN3C(=O)c3cccs3)cc2c1` (stereo unspecified), with -2.57% (inactive).
Turning to `Oc1c(Cl)cc(Cl)cc1/C=N/c1ncn[nH]1`, the activation is -0.22% (inactive).
As for `CCC1C(=O)c2ccccc2N(C)C1=O` (stereo unspecified), the figure is 4.03% (inactive); as for `CCOc1ccccc1Nc1nnc(SCC(=O)Nc2cc(C)on2)s1`, -3.24% (inactive); as for `COc1cc(C(O)c2nc3ccccc3n2C)cc(OC)c1OC` (stereo unspecified), -1.25% (inactive).
As for `Cc1ccc(CN2CCCCC(NC(=O)C3CCCCC3)C2=O)cc1` (stereo unspecified), the figure is -1.6% (inactive); as for `Cc1nn(C(=O)c2ccoc2C)c(N)c1-c1ccccc1`, 12.4% (active); as for `Cc1ccc(-c2nnc(SCC(=O)Nc3ccc(Oc4ccccc4)cc3)n2Cc2ccco2)cc1`, -2.76% (inactive).
Take `FC(F)(F)c1cccc(Cn2ccc3ccc(-c4ccc5ccn(Cc6ccccc6)c5c4)cc32)c1`: the activation is -1.69% (inactive).
For the compound `CN1CCCCC(NC(=O)C(C)(C)C)C1=O` (stereo unspecified), the activation is -1.55% (inactive).
Then `COc1ccccc1C(=O)NC(=O)COC(=O)C1CC1`, with 0.43% (inactive).
As for `CC12CCC(C(=O)N3CCN(c4ncccn4)CC3)(c3nc4ccccc4nc31)C2(C)C` (stereo unspecified), the activation is -0.6% (inactive).
In the case of `CNc1nc(Nc2ccc(C)c(Cl)c2)nc(N)c1[N+](=O)[O-]`, the activation was 10.8% (active).
Then `O=C(NNC(=O)c1ccccc1O)c1ccccc1O`, with 5.92% (active).
Then `COc1ccc(C(=O)CC(=O)c2ccc(C)cc2)c(O)c1`, with -0.09% (inactive).
As for `O=C(CN1CCCCCC1)Nc1ccc(Cl)cc1F`, the figure is -0.52% (inactive); as for `CC(C)CN(CC(C)C)C(=O)CN1c2cccc3cccc(c23)S1(=O)=O`, 0.46% (inactive); as for `COc1cccc(N2CCN(CC(=O)N(C)Cc3ccc(F)cc3)CC2)c1`, -2.02% (inactive).
Turning to `c1ccc(Cc2c(-c3ccco3)nc3c4ccccc4ccn23)cc1`, the activation was 12% (active).
Then `COc1ccc(C2CC=C(C(=O)O)C(c3ccccc3F)N2S(=O)(=O)c2ccc(C)cc2)cc1OC` (stereo unspecified), with -1.61% (inactive); and `COC(=O)C1=C(C)N(Cc2cccc(C(F)(F)F)c2)C(=NCc2ccccc2)NC1c1ccc(Cl)cc1` (stereo unspecified), with -0.23% (inactive).
Then `Cc1c(C=O)c2ccccc2n1CCOc1ccccc1`, with -3.86% (inactive); and `CCS(=O)(=O)c1cc([N+](=O)[O-])c(Sc2ccccc2N)s1`, with 7.01% (active).
As for `O=C(COC(=O)c1ccccn1)Nc1cccc2ccccc12`, the figure is -0.09% (inactive); as for `C=CCN=C1NC(c2cccc(C(F)(F)F)c2)C(C(=O)OC)=C(C)N1C` (stereo unspecified), -0.27% (inactive); as for `CCOc1ccccc1NC(=O)c1cccnc1`, -0.55% (inactive).
As for `Cc1ccnc(NC(=O)CCNS(=O)(=O)c2ccc(C)c(C)c2)c1`, the activation was 9.81% (active).
As for `COc1ccc(-n2c(COc3ccccc3)nnc2SCC(=O)Nc2ccc3c(c2)OCO3)cc1`, the figure is -3.31% (inactive); as for `COc1ccc(NCc2nnc(SCc3ccccc3)n2-c2ccc(OC)cc2)cc1`, -1.98% (inactive).
As for `Cc1ccc(-n2nc3c(c2NC(=O)CCC2CCCCC2)CS(=O)C3)cc1` (stereo unspecified), the figure is 1.64% (inactive); as for `CN(CCOc1ccccc1)C(=O)c1cc(COc2c(F)cccc2F)on1`, -1.26% (inactive).
Then `O=C(c1cccc(C(F)(F)F)c1)N1CC[C@H]2[C@H](CCCN2Cc2cc(F)cc(F)c2)C1`, with -0.81% (inactive); and `Cc1ccc(Cl)cc1NC(=O)C1CCCN(c2cnccn2)C1` (stereo unspecified), with -1.45% (inactive).
For the compound `Cc1no[n+]([O-])c1COc1ccccc1/C=C1\NC(=S)NC1=O`, the activation was -0.17% (inactive).
As for `FC(F)(F)c1ccccc1Cc1c(-c2ccccc2)nc2c3ccccc3ccn12`, the figure is 5.96% (active); as for `COC(=O)C1=C(C)N(Cc2ccccc2C(F)(F)F)C(=NCC2CC2)NC1c1cccc(Cl)c1` (stereo unspecified), -1.98% (inactive); as for `O=C(CCCCCN1C(=O)C2C3C=CC(C3)C2C1=O)Nc1ccccn1` (stereo unspecified), 2.04% (inactive).
On to `S=C1NC(c2ccccc2)=NCN1c1ccc(Br)cc1`, for which the activation was -0.59% (inactive).
Take `CC1CCCCC1NC(=O)/C(C#N)=C/C=C/c1ccccc1[N+](=O)[O-]` (stereo unspecified): the activation is -0.31% (inactive).
As for `CCc1c(-c2ccccc2OC)ncn1CCc1ccccc1OC`, the figure is -2.85% (inactive); as for `Cc1ccccc1CS(=O)(=O)Cc1ccc(C(=O)Nc2ccc(Cl)cc2)o1`, -6.56% (inactive); as for `O=C(C(=O)N1CCC(CNS(=O)(=O)Cc2ccccc2)CC1)c1cc2ccccc2o1`, -0.72% (inactive).
`CCCOc1ccc(NC(=O)CC2C(=O)N(C)C(=S)N2Cc2ccc3c(c2)OCO3)cc1` (stereo unspecified): the activation is -1.25% (inactive).
For `COc1ccccc1C(=O)CSc1nnc(-c2ccccn2)n1-c1ccccc1`, the activation was -3.35% (inactive).
Then `c1ccc(C2=Nc3cccc4cccc(c34)N2)cc1`, with 6.59% (active); and `CCOC(=O)c1csc(NC(=O)C2CCCN(S(=O)(=O)c3ccc(Cl)s3)C2)n1` (stereo unspecified), with -2.96% (inactive).
As to `COC(=O)[C@H](CC(C)C)NS(=O)(=O)c1c(F)cccc1F`, the activation was 0.07% (inactive).
`Cn1c(=N)n(CC(O)c2ccccc2)c2ccccc21` (stereo unspecified): the activation is 6.33% (active).
Turning to `COc1ccccc1N(CC(=O)Nc1ccc(C)cc1Cl)S(=O)(=O)c1cccs1`, the activation is -2.56% (inactive).
In the case of `S=C(Nc1ccccc1)Nc1ccc2ccccc2c1`, the activation was 6.41% (active).
As for `COc1ccc(-c2cc(=O)oc3cc(OCC(=O)N[C@@H](Cc4c[nH]c5ccccc45)C(=O)O)ccc23)cc1`, the figure is 4.41% (inactive).
Then `O=C(N/N=C/c1ccc(OCC2COCCO2)cc1)c1ccc(Br)cc1` (stereo unspecified), with -1.26% (inactive).
Then `COC(=O)c1cc(S(=O)(=O)N2CCN(c3ccccc3C)CC2)cn1C`, with -0.73% (inactive).
On to `COc1ccccc1-c1sc2ccccc2c1C#CC1(O)CCCCC1`, for which the activation was 1.87% (inactive).
For the compound `O=C1[C@@H](c2ccccc2)[C@@H](c2ccccc2)N1c1ccccc1`, the activation is -1.98% (inactive).
In the case of `O=c1[nH]n2c(=O)c3c([nH]c2c1N=Nc1ccccc1)CCC3`, the activation was 0.16% (inactive).
Then `Cc1csc(SCC(=O)Nc2ccc(C)c(S(=O)(=O)N(C)C)c2)n1`, with -0.11% (inactive).
On to `O=C(Cn1cnc([N+](=O)[O-])n1)NCCc1ccccc1`, for which the activation is 1.32% (inactive).
